According to PubChem BioAssay AID598 (SRMLSC, 2007):
Screen size: about 85,000 compounds; about 5,100 (6%) were called active. The sample holds actives, similar compounds and a random draw of the others, so the mix is not that of the screen. Unmarked numbers belong to inactive results.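 The calls were made as follows: active = viability at or below 40%; inactive = viability above 40%.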

Assay: H69AR cell viability reduction – human, 86K library, primary screen (AID 598);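 also: multidrug resistant small cell line overexpressing MRP-1 efflux transporter; 100% = mean luminescence of untreated control wells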
Conditions: H69AR lung tumor viability, ATP luminescence, 72 h; at 10 µM; stronger effect = lower value

Compound | viability
O=C(CCCn1c(SCC(=O)c2ccc(F)cc2)nc2ccccc2c1=O)NCc1ccco1 | 58.2%
CCN(CC)S(=O)(=O)c1cccc(C(=O)Nc2ccccc2)c1 | 38.5% (active)
Cc1[nH][nH]c(=O)c1C(c1ccc(-c2ccc(Cl)cc2)o1)c1c(C)[nH][nH]c1=O | 1.92% (active)
Cc1ccc(S(=O)(=O)N2CCN(S(=O)(=O)N3CCOCC3)CC2)cc1 | 93.1%
O=C(Nc1ccc(-c2nnc(-c3ccccc3)o2)cc1)c1ccc(Br)o1 | 39.8% (active)
CC1CN(S(=O)(=O)c2ccccc2)C(C)CN1S(=O)(=O)c1ccccc1 (stereo not drawn) | 101%
Cc1[nH][nH]c(=O)c1N=Nc1ccccc1 | 91.5%
COC(=O)c1ccc(CSc2ccc3nnc(-c4ccccc4)n3n2)o1 | 71.6%
Clc1cccc(-c2nc3nc4ccccc4nc3n2Cc2ccco2)c1 | 34.4% (active)
Cc1nc2ccccc2n1C(=O)N1CCOCC1 | 82.5%
O=C(NCc1ccco1)C1(c2ccc(Cl)cc2)CCCC1 | 96.8%
CCN1CCN(C(c2cccnc2)c2cc(Cl)c3cccnc3c2O)CC1 (stereo not drawn) | 102%
Cn1c(CCN2CCCCCC2)nc2cc(NC(=O)Nc3ccccc3)ccc21 | 9.15% (active)
O=S(=O)(O)c1nc2ccccc2n1Cc1ccc(Cl)cc1 | 86.1%
CC(=O)c1ccc(OCCN2CCOCC2)cc1 | 85.9%
O=C(C(NS(=O)(=O)c1cccc2nsnc12)c1ccccc1)N1CCN(c2ccccc2)CC1 (stereo not drawn) | 52.6%
Cc1ccc(OC(=O)c2cc3ccccc3o2)cc1 | 104%
COc1ccccc1-n1nnnc1S(=O)(=O)Cc1ccc(Cl)cc1 | 1.36% (active)
Cc1cccc(NC(=O)/C(=C\c2ccco2)NC(=O)c2ccccc2)c1 | 85.2%
COC(=O)CSC1=C(C#N)C(c2ccccc2OC)C(C(=O)OC)C(=O)N1 (stereo not drawn) | 94.8%
CC1CCCN(C(C(=O)Nc2ccc(C(C)C)cc2)c2ccc3c(c2)OCO3)C1 (stereo not drawn) | 59.6%
COc1ccc(CN2CN(C(C)C)CSC2=S)cc1 | 0.67% (active)
C1=C(CCNc2ncnc3c2cnn3-c2ccccc2)CCCC1 | 77%
CC(=O)N1CCCc2cc(S(=O)(=O)CCC(=O)N3CCN(c4ccccc4)CC3)ccc21 | 86.6%
CC1CCc2c(sc3nc4n(c(=O)c23)CCS4)C1 (stereo not drawn) | 80.8%

Compound | viability
Cc1ccc(-c2noc(CSc3nnnn3-c3ccccc3)n2)cc1 | 86.2%
CC1CCc2sc3nc(N4CCN(CCO)CC4)n4ncnc4c3c2C1 (stereo not drawn) | 33.1% (active)
COCCNC(=O)C(c1ccc(C)o1)N(Cc1cccs1)C(=O)c1snc(C(N)=O)c1N (stereo not drawn) | 91.2%
COc1ccc2c(Cl)c(C(=O)NCc3ccco3)sc2c1 | 91.4%
COC(=O)c1sc(NC(=O)c2ccc(OC)cc2OC)nc1C | 69.8%
OC(COc1ccc2ccccc2c1)Cn1cncn1 (stereo not drawn) | 88.4%
CCOC(=O)c1ccc2c(c1)nc(C)n2CC | 113%
Cc1cccc(CCNS(=O)(=O)c2ccc(S(=O)(=O)NC3CCCC3)cc2)c1 | 78%
CCOC(=O)c1c(NC(C)=O)sc2c(O)c(Br)ccc12 | 94.9%
Cc1ccc(-c2noc(CSc3nnc(-c4cccs4)n3C)n2)cc1 | 98.8%
O=C(Nc1cccc(NC(=O)c2ccco2)c1)c1cnccn1 | 87.2%
CC1(C)OC(=O)N2CCc3ccccc3C21C (stereo not drawn) | 91.6%
c1ccc(-n2ncc3c2ncn2c(C4CCCCC4)nnc32)cc1 | 105%
O=c1c2ccccc2nnn1CSc1nnnn1-c1ccccc1 | 83.4%
Cc1ccc(-n2c(CNc3ccc(F)cc3)nnc2SCC(=O)N2CCOCC2)cc1 | 92%
CCOc1ccc(S(=O)(=O)NCC2CCCO2)cc1 (stereo not drawn) | 97%
O=C(Nc1ccc2c(c1)CCC2)c1cccc(S(=O)(=O)N2CCN(c3ccc(F)cc3)CC2)c1 | 79.3%
COc1ccc(CN2CCCCC2C)cc1OC (stereo not drawn) | 105%
CC/S(CC1CC1(Cl)Cl)=N\S(=O)(=O)c1ccc(C)cc1 (stereo not drawn) | 76.7%
CC1CCN(S(=O)(=O)c2ccc(S(=O)(=O)NCc3ccco3)cc2)CC1 | 75.4%
O=C1CC(C(F)(F)C(F)(F)C(F)(F)C(F)(F)F)=Nc2ccccc2N1 | 92.7%
N=c1c2c3c(sc2nc2n1CCCCC2)CCCC3 | 84%
CCN(CC)CCNC(=O)CCCCCn1c(=O)[nH]c2cc(C(=O)OC)ccc2c1=O | 102%
COc1ccc(C)cc1N(C)C(=O)c1coc(=O)c2ccccc12 | 94.7%
CC(C)CCSc1ncnc2c1oc1nc3c(cc12)COC(C)(C)C3 | 68.6%

Compound | viability
Nc1ccc(Nc2ccccc2)cc1 | 15.3% (active)
CC(O)CN(Cc1ccc(Cl)cc1)CC(C)O (stereo not drawn) | 100%
CC(C)(C)c1ccc(C(=O)NCCC(=O)NCc2ccco2)cc1 | 87.7%
Cn1cnc([N+](=O)[O-])c1Nc1ccccc1O | 100%
O=C(Nc1ccc(Sc2ccc(Br)cc2)cc1)c1ccco1 | 54.3%
O=C(NCCOc1ccccc1)c1ccccc1 | 91.4%
CCOC(=O)c1cc2n(c1C)-c1ccccc1C2=O | 90.3%
Cc1ccccc1N1CCN(CCCOc2ccc3c(C)cc(=O)oc3c2)CC1 | 58.7%
Cc1cccc(C)c1NC(=O)CSc1nnc(-c2ccccc2)n1Cc1ccc2c(c1)OCO2 | 72.2%
CCC1(C)Cc2c(sc3nc(SC)nc(N)c23)CO1 (stereo not drawn) | 62.6%
Clc1cccc(N=C2NN=C(c3ccc4c(c3)OCCO4)CS2)c1 | 1.44% (active)
Cc1cccc(S(=O)(=O)CC(=O)Nc2nc(-c3ccccc3)cs2)c1 | 99.7%
Cc1cc(C)c2cc(CN(Cc3nnnn3Cc3ccc(F)cc3)C3CCCC3)c(=O)[nH]c2c1 | 64.6%
CCOC(=O)N1CCC(NC(=O)c2ccc3nc(N4CCOCC4)sc3c2)CC1 | 95.7%
O=C1CCCc2nn(-c3ccccc3)nc21 | 87.6%
c1ccc(-c2noc(-c3cccs3)n2)nc1 | 70.6%
O=C(CSc1nnc(-c2cccnc2)n1Cc1ccco1)c1ccc(Cl)cc1 | 95.3%
COc1ccc(NC(=O)Nc2ccc3nc(C)c(C)nc3c2)cc1 | 90.7%
O=C(NCc1ccccc1)[C@@H]1CSC2c3ccccc3C(=O)N21 (stereo partly drawn) | 78.5%
CCOc1ccc(N=C2NC(=O)S/C2=C\c2ccc(O)cc2)cc1 | 47.5%
COC(=O)Nc1ccc(S(=O)(=O)N2CCN(CCN3C(=O)C4C5C=CC(C5)C4C3=O)CC2)cc1 (stereo not drawn) | 79.9%
O=S(=O)(NCC1OCCc2ccccc21)c1ccccc1 (stereo not drawn) | 87.1%
Nc1c(-c2ccc(F)cc2)cnn1C1CCS(=O)(=O)C1 (stereo not drawn) | 98%
COc1ccc(-c2n[nH]c(C)c2-c2ccc(OC)c(OC)c2)c(O)c1 | 14.9% (active)
CCOc1cc(N2CCOCC2)c(OCC)cc1NC(=O)COc1cccc2cccnc12 | 21.9% (active)

Compound | viability
Cc1ccccc1-c1nnc(SCC(=O)NCc2ccc3c(c2)OCO3)n1C | 91.1%
COC(=O)c1cccc(-n2[nH]nnc2=S)c1 | 87.1%
COC(=O)CNC(=O)c1ccccc1F | 85.2%
Cc1cccc2nc(CSc3nc4[nH]ncc4c(=O)n3-c3cccc(Cl)c3)cc(=O)n12 | 41.8%
COc1ccc(C(=O)N(Cc2ccc(N(C)C)cc2)C2CCS(=O)(=O)C2)cc1 (stereo not drawn) | 80.1%
Cn1c(C(=O)NCCCN2CCN(c3cccc(Cl)c3)CC2)cc2c(=O)n(C)c3ccccc3c21 | 1.66% (active)
O=C(CSCc1ccc(Cl)cc1)N1CCCCC1 | 93.6%
COc1ccc(CCn2c(-c3ccco3)nc3nc4ccccc4nc32)cc1OC | 55.4%
CCCCOc1ccc(C(=O)NCc2ccncc2)cc1 | 78.5%
COc1cc(C(=O)OC(C)C(=O)NCC2CCCCC2)cc(NC(=O)c2ccco2)c1OC (stereo not drawn) | 13.1% (active)
CC(C)c1nc2oc3c(N4CCN(C)CC4)ncnc3c2c2c1CCC2 | 33.7% (active)
CCCCNC(=O)CSc1nnc(-c2ccco2)n1C | 81.6%
O=S(=O)(NCCc1ccccc1)c1ccccc1 | 103%
CCCNC(=O)c1ccccc1NC(=O)CSCc1ccc(OC)cc1 | 83.9%
Cc1cc(NC(=O)Nc2ccccc2)n(-c2ccccc2)n1 | 92.7%
CCOC(=O)N1CCC(N(CCOC)C(=O)Nc2ccc(C)c(C)c2)CC1 | 44.7%
COc1ccc2oc(C)c(NC(C)=O)c2c1 | 97.4%
COc1cccc2c1OCC1COc3c(c(=O)n(C)c(=O)n3C)C21 (stereo not drawn) | 94.9%
COc1ccc(/C(N)=N/OC(=O)Oc2ccccc2)cc1 | 82.6%
CCCCCCC12CCC(C(=O)O)(CC1)CC2 | 79.3%
CCOC(=O)c1nnn(-c2nonc2-n2cccc2)c1CN1CCC(C(=O)OCC)CC1 | 70.5%
O=C(CN1CCOCC1)Nc1cc(Cl)ccc1Cl | 93.4%
COc1ccc(C2CC(c3cccs3)=Nc3ccccc3S2)cc1OC (stereo not drawn) | 20.8% (active)
